For eight compounds, Potency and outcome results are on record in PubChem BioAssay (Tox21).

Test [1] is described as follows: qHTS assay to identify small molecule antagonists of the thyroid receptor (TR) signaling pathway - cell viability counter screen (AID 743064). Note: nearly all actives have a fitted effect of over 50% in size. An outline of the steps: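 Rat GH3 pituitary tumor cells stably expressing two TR response elements driving luciferase were plated, rested 4 h, then dosed with library compounds and T3 (1 nM final). After 23.5 h at 37 °C, CellTiter-Fluor was added for 30 min and fluorescence recorded.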
In general terms: Quantitative high-throughput screening tests each substance at several concentrations.

A short description of test [2]: qHTS assay to identify small molecule antagonists of the thyroid receptor (TR) signaling pathway (AID 743065). Note: nearly all actives have a fitted effect of over 55% in size. Note: potency is the fitted concentration of half-maximal effect. An outline of the steps:
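Antagonism measured as loss of luciferase signal in GH3 cells stably carrying a TRE-luciferase reporter, co-treated with compound and T3 (1 nM final) for 23.5 h at 37 C. Viability was read in the same well by CellTiter-Fluor.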

In test [3] the test system is thyroid hormone receptor (rat, GH3 cells). In words: qHTS assay to identify small molecule agonists of the thyroid receptor (TR) signaling pathway (AID 743066; calls by dose curve).
Test [4] deals with Estrogen receptor (Homo sapiens) (UniProt P03372). In words: qHTS assay to identify small molecule antagonists of the estrogen receptor alpha (ER-alpha) signaling pathway (AID 743069; active = well fitted curve in the direction sought with a large enough effect in the signal ratio in the repeat runs, not every such curve was filed as active; the % refers to the signal ratio). An outline of the steps:
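Antagonist mode: compounds in DMSO were co-added with 17beta-estradiol to ER-alpha-bla HEK293 cells (2% charcoal-stripped serum) and left 18 h at 37C. Reporter inhibition was measured as FRET fluorescence after 2 h LiveBLAzer substrate at room temperature.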

Test [5] is described as follows: qHTS assay to identify small molecule antagonists of the estrogen receptor alpha (ER-alpha) signaling pathway - cell viability counter screen (AID 743074; calls by dose curve;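 note: HEK293 cells carrying ER-alpha-UAS-bla reporter stimulated with 17beta-estradiol; nearly all actives have a fitted effect of over 45% in size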).
For test [6], the target named is Estrogen receptor (Homo sapiens) (UniProt P03372). Kind of test: qHTS assay to identify small molecule agonists of the estrogen receptor alpha (ER-alpha) signaling pathway (AID 743075; calls by dose curve;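 note: HEK293 GripTite cells with ER-alpha and UAS-driven beta-lactamase reporter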).
Sequence of Estrogen receptor (Homo sapiens) (P03372 whole entry, looked up): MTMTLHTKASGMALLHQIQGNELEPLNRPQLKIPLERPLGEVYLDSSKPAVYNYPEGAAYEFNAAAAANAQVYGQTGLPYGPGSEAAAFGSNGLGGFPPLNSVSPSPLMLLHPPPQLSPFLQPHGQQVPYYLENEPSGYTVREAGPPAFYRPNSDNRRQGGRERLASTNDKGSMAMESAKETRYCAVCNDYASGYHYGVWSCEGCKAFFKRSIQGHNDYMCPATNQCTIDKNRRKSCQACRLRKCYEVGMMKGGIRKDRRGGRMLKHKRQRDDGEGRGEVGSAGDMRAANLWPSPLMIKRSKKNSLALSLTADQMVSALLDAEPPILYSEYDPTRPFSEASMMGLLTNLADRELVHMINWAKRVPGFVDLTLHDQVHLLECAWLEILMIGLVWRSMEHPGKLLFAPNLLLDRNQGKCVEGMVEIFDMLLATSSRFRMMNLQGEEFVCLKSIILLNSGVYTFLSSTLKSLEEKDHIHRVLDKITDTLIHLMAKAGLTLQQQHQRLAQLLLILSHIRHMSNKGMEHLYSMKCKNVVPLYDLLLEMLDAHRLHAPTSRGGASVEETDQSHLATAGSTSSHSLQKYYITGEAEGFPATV
The target is the same in test [7]. Kind of test: qHTS assay to identify small molecule agonists of the estrogen receptor alpha (ER-alpha) signaling pathway using the BG1 cell line (AID 743079). Note: nearly all actives have a fitted effect of over 20% in size.
Test [8] in a line: qHTS assay to identify small molecule antagonists of the estrogen receptor alpha (ER-alpha) signaling pathway using the BG1 cell line (AID 743080; calls by dose curve;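 note: BG1 cells stimulated with 17beta-estradiol alongside compound; series mostly up to about 70 µM; nearly all actives have a fitted effect of over 25% in size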). An outline of the steps: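 BG1Luc4E2, endogenous ER-alpha, 4xERE-luc; 5 d charcoal-stripped FBS, phenol red free; 24 h plating; cpd + 17beta-estradiol 21.5 h, 37 C/5% CO2; CellTiter-Fluor viability 30 min, then ONE-Glo luciferase 30 min RT.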

The next test concerns the target Aromatase (Homo sapiens) (UniProt P11511). Kind of test: qHTS assay to identify aromatase inhibitors (AID 743083). Note: series mostly up to about 70 µM; nearly all actives have a fitted effect of over 55% in size.
Test [9] in a line: qHTS assay to identify aromatase inhibitors - cell viability counter screen (AID 743084).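 Note: cells stimulated with testosterone during compound exposure; nearly all actives have a fitted effect of over 55% in size.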
The target in test [10] is Aryl hydrocarbon receptor (Homo sapiens) (UniProt P35869). Kind of test: qHTS assay to identify small molecule that activate the aryl hydrocarbon receptor (AhR) signaling pathway (AID 743085).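 Note: HG2L7.5c1 human HepG2 liver cells with stably integrated DRE-driven firefly reporter; series mostly up to about 70 µM; nearly all actives have a fitted effect of over 15% in size.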 An outline of the steps: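 Compounds were tested in HepG2 hepatocellular carcinoma cells harbouring a stably integrated luciferase gene under control of 20 DREs. Increased reporter signal after 24 h treatment at 37C was taken as AhR activation.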
Sequence of Aryl hydrocarbon receptor (Homo sapiens) (P35869 whole entry, looked up): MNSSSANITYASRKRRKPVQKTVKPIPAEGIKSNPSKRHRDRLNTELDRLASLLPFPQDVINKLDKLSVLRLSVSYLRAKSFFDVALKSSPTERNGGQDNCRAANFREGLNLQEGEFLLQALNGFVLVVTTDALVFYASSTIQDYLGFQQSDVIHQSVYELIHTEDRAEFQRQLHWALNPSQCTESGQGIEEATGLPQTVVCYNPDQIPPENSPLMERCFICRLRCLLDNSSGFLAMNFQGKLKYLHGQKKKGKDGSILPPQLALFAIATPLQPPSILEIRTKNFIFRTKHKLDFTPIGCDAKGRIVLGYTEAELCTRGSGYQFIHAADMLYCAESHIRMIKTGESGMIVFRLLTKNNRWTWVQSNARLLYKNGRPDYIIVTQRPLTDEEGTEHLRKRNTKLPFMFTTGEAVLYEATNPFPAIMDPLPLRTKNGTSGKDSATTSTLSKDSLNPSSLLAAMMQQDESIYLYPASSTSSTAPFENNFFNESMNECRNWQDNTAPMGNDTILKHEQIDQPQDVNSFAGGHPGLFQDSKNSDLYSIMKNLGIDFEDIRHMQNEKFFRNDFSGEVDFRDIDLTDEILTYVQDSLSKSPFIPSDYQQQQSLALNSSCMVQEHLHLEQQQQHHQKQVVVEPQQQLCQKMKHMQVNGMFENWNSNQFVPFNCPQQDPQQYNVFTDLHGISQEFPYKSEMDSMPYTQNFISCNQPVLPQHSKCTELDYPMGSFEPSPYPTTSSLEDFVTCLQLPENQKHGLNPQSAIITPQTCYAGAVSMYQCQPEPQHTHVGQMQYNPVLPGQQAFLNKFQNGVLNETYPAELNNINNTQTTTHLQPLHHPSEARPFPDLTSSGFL

A short description of test [11]: qHTS assay to identify small molecule that activate the aryl hydrocarbon receptor (AhR) signaling pathway - cell viability counter screen (AID 743086). Note: series mostly up to about 70 µM; nearly all actives have a fitted effect of over 45% in size. An outline of the steps: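 Cytotoxicity counter screen: CellTiter-Fluor signal (30 min, 37 C) in 4000 HepG2 cells/well carrying the DRE-luciferase reporter, following 24 h compound exposure at 37 C.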
For test [12], the target named is Peroxisome proliferator-activated receptor gamma (Homo sapiens) (UniProt P37231). In words: qHTS assay to identify small molecule agonists of the peroxisome proliferator-activated receptor gamma (PPARg) signaling pathway (AID 743094; active = well fitted activation curve with a large enough effect in the signal ratio in the repeat runs, not every such curve was filed as active; the % refers to the signal ratio). An outline of the steps: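 HEK293H PPARg-bla cells, 5 h settle at 37C/5% CO2; compound (DMSO) 17 h, 37C; B/G FRET substrate 1 h RT; fluorescence intensity read-out. qHTS format.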
Sequence of Peroxisome proliferator-activated receptor gamma (Homo sapiens) (P37231 whole entry, looked up): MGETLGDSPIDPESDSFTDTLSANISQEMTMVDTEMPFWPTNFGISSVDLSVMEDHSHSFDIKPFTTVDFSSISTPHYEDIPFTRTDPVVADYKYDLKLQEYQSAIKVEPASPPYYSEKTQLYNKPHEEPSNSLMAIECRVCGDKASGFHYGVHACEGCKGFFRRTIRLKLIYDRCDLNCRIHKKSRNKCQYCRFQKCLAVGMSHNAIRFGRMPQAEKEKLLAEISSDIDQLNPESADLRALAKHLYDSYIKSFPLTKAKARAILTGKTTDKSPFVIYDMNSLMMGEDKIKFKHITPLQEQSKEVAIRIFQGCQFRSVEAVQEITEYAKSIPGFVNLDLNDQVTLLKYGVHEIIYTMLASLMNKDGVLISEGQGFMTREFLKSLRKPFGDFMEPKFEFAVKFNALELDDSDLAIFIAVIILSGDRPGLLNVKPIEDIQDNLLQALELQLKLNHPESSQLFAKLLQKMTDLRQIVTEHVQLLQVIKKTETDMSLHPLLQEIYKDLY

A short description of test [13]: qHTS assay to identify small molecule antagonists of the peroxisome proliferator-activated receptor gamma (PPARg) signaling pathway - cell viability counter screen (AID 743194). Note: nearly all actives have a fitted effect of over 55% in size. In outline:
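Viability was measured as CellTiter-Glo luminescence in GeneBLAzer PPARg UAS-bla HEK293H cells. These cells had been exposed 17 h at 37 C to compounds together with rosiglitazone at 50 nM final, with the beta-lactamase readout taken in the same wells.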

Test [14] is described as follows: qHTS assay for small molecule agonists of the antioxidant response element (ARE) signaling pathway (AID 743202; active = well fitted activation curve with a large enough effect in the signal ratio in the repeat runs, not every such curve was filed as active; the % refers to the signal ratio). An outline of the steps: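 After 16 hours of compound treatment at 37 C, HepG2 cells with a stably integrated ARE-driven beta-lactamase reporter were loaded 2 hours at room temperature with LiveBLAzer B/G FRET substrate and fluorescence intensity measured.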

Test [15] can be described thus: qHTS assay for small molecule agonists of the antioxidant response element (ARE) signaling pathway - cell viability counter screen (AID 743203; calls by dose curve; note: nearly all actives have a fitted effect of over 55% in size). In outline:
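Luminescence read-out (CellTiter-Glo, 30 min at room temperature) measured cell viability in the same wells as the ARE beta-lactamase reporter. HepG2 ARE-bla cells were treated with compounds for 16 hrs at 37C/5% CO2.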

The nature of test [16]: qHTS assay for small molecule activators of the heat shock response signaling pathway - cell viability counter screen (AID 743209). Note: nearly all actives have a fitted effect of over 50% in size. In outline: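 HSE-bla HeLa; 1500 cells/well; overnight 37 C, 5% CO2; compound 5 h 37 C; LiveBLAzer B/G substrate 2.5 h RT; CellTiter-Glo 30 min RT; luminescence.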
Test [17] is described as follows: qHTS assay for small molecule activators of the heat shock response signaling pathway (AID 743210; active = well fitted activation curve with a large enough effect in the signal ratio in the repeat runs, with a control signal flat, not every such curve was filed as active; the % refers to the signal ratio; note: series mostly up to about 63 µM). In outline: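 Compound exposure lasted 5 h at 37 C in HeLa cells carrying a heat-shock-element-driven beta-lactamase reporter. Read-out: fluorescence intensity after 2.5 h room-temperature loading with LiveBLAzer B/G FRET substrate.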
Test [18] in a line: qHTS assay to identify small molecule antagonists of the estrogen receptor alpha (ER-alpha) signaling pathway using the BG1 cell line - cell viability counter screen (AID 743081).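 Note: compound given together with 17beta-estradiol as the ER stimulus; series mostly up to about 70 µM; nearly all actives have a fitted effect of over 45% in size.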
Test [19] concerns the target Peroxisome proliferator-activated receptor gamma (Homo sapiens) (UniProt P37231). Kind of test: qHTS assay to identify small molecule antagonists of the peroxisome proliferator-activated receptor gamma (PPARg) signaling pathway (AID 743191; calls by dose curve; note: series mostly up to about 63 µM; nearly all actives have a fitted effect of over 30% in size). An outline of the steps: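 Beta-lactamase reporter under UAS control in HEK293H PPARg-bla cells; compound treatment 17 h at 37C. Read-out: fluorescence intensity after 1 h room-temperature incubation with LiveBLAzer B/G FRET substrate.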

Each structure is given as a SMILES string. Inconclusive results are not listed. Calls of active or inactive are those of the source. Unless noted, calls come from the whole dose curve; as a rule, active = well fitted curve in the direction sought with a large enough effect in the repeat runs; inconclusive = weak or mixed curves; inactive = no such curve, though single readings can be large; an effect the other way counts as inactive or inconclusive.

Sequence of Aromatase (Homo sapiens) (P11511 whole entry, looked up): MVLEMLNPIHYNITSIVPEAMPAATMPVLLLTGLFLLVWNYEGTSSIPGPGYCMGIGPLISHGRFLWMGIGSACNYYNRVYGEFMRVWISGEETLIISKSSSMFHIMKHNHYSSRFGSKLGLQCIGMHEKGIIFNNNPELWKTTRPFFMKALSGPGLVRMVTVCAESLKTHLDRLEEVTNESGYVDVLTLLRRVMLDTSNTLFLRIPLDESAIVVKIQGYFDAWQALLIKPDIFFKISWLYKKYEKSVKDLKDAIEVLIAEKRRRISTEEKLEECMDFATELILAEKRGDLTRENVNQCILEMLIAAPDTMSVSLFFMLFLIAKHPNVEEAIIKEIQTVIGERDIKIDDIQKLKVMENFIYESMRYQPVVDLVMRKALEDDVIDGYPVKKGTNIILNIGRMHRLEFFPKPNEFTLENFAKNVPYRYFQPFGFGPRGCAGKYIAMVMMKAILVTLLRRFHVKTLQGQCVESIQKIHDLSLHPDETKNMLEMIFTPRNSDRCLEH

As for `CC(=O)N[C@@H](CCC(N)=O)C(=O)O`, the Potency result in test [1], in test [2], in test [3], in test [4], in test [6] and in test [7] was “inactive” in each case. The Potency entry (in [8]; with Aromatase (Homo sapiens); in test [9]; in test [10]; in [11]; in test [13]) was “inactive” in each case. Besides, the Potency entry in test [14] is “inactive”. Besides, the call in test [5], in test [12], in test [15], in [16] and in test [17] was inactive.
Regarding `Nc1nc2c(ncn2CCC(CO)CO)c(=O)[nH]1`, the Potency result in test [1], in test [2], in test [3], in test [4], in test [6] and in [7] was “inactive” in each case. Moreover, the Potency entry (in test [8]; in the test with Aromatase (Homo sapiens); in [9]; in test [10]; in test [11]; in test [13]) was “inactive” each time. In [14], the Potency result was “inactive”. For the same compound, the compound was called inactive in test [5], in [18], in [19], in test [15], in test [16] and in test [17].
For `O=Cc1ccccc1[N+](=O)[O-]`, the Potency entry in [1], in test [2], in test [3], in test [4], in [6] and in test [7] was “inactive” throughout. The Potency entry (in test [8]; with Aromatase (Homo sapiens); in [9]; in [10]; in test [11]; in test [13]) was “inactive” each time. In addition, the Potency result in test [14] was “inactive”. Besides, the result in [5], in test [18], in test [15], in test [16] and in test [17] was inactive.
Take `C[C@H](O)C(=O)Nc1c(I)c(C(=O)NC(CO)CO)c(I)c(C(=O)NC(CO)CO)c1I`: the Potency result in test [1], in test [2], in [3], in [4], in test [6] and in test [7] was “inactive” each time. For the same compound, the Potency result (with Aromatase (Homo sapiens); in test [9]; in test [10]; in [11]; in [13]; in test [14]) was “inactive” throughout. Besides, the compound was called inactive in [5], in test [18], in [12], in [19], in test [15] and in test [16]. Also, in [17], the compound was called inactive.
As for `CCCC(=O)O[C@]1(C(=O)CCl)[C@@H](C)C[C@H]2[C@@H]3CCC4=CC(=O)C=C[C@]4(C)[C@@]3(F)C(=O)C[C@@]21C`, the Potency entry (in [1]; in test [3]; in test [6]; in test [7]; with Aromatase (Homo sapiens); in [9]) was “inactive” throughout. Moreover, the Potency entry in [11] and in test [13] was “inactive” each time. Moreover, in [2], the Potency was 11.9 µM (active). For the same compound, the result in test [5], in [15] and in [17] was inactive.
Take `CC(C)(O)Cc1ccccc1`: the Potency result in test [1], in test [2], in test [3], in test [4], in test [6] and in [7] was “inactive” throughout. For the same compound, the Potency entry (in test [8]; with Aromatase (Homo sapiens); in test [9]; in test [10]; in [11]; in test [14]) was “inactive” each time. Also, the compound was classed as inactive in test [5], in test [18], in test [19], in test [15], in test [16] and in test [17].
In the case of `CC(O)CN(CCCN(C)C)CCCN(C)C` (stereo not given), the Potency entry in test [1], in test [2], in test [3], in [11] and in test [14] was “inactive” in each case. Moreover, the result in test [18], in test [16] and in test [17] was inactive.
For the compound `C[N+](C)(C)CC[N+]1(C)Cc2c(Cl)c(Cl)c(Cl)c(Cl)c2C1`, the Potency entry in test [1], in [3], in test [4], in test [6], in test [7] and in [8] was “inactive” throughout. For the same compound, the Potency result (with Aromatase (Homo sapiens); in test [9]; in test [10]; in [11]; in test [13]) was “inactive” each time. The compound was classed as inactive in test [5], in test [18], in test [12], in [19], in test [15] and in test [16]. Also, the call in test [17] was inactive.
